Most compounds without a hit are left out; they make up all but 8.1% or so of the library.
MCF10A rereplic – DNA re-replication induction in MCF 10a cells; MCF 10A DNA re-replication, Hoechst nuclear intensity, 48 h; Potency, µM (doses to about 46.1 µM), for inactives: at the highest dose activity, positive = re-replication, most hits filed as activators; 350,000 tested, 2.9% active; AID 624296; also: % of control where 0% means no effect; nearly all actives have a fitted effect of over 50% in size
KB-V1 MDR tox – KB-V1 MDR subline cytotoxicity; 400,000 tested, 3.4% active; KB-V1 MDR cells viability, CellTiter-Glo, 72 h; AID 1347076; Potency, µM (top dose mostly 46.1 µM), usual class: cytotoxic; also: % is scaled to controls: 0 for no effect and ±100 for the full control effect; nearly all actives have a fitted effect of over 60% in size
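Cytotoxicity via CellTiter-Glo luminescence after 72 h compound exposure at 37 degrees C. Cells: drug-selected KB-V1 line, DMEM phenol-red free plus 10% FBS. Compounds tested at multiple concentrations; normalized data fitted to concentration-effect curves.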
KB-3-1 tox – KB-3-1 parental cell cytotoxicity | 400,000 tested, 1.4% active | Potency, µM (top dose mostly 46.1 µM), most hits filed as cytotoxic | AID 1347075 | KB-3-1 viability, CellTiter-Glo ATP luminescence, 72 h; also: % is scaled to controls: 0 for no effect and ±100 for the full control effect; nearly all actives have a fitted effect of over 60% in size
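Multi-concentration cytotoxicity screen in KB-3-1 cells grown in DMEM lacking phenol red with 10% FBS. After 72 h at 37 °C with compound, ATP-dependent luminescence was recorded.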
ELG1 repair inh – blocks ELG1-dependent DNA repair in HEK293T cells; HEK293T ELG1-luciferase reporter, luminescence, 16 h; DNA damage induced by 5-fluorouridine; Potency, µM (series often up to 46.1 µM), for the others: at the top dose activity change, negative = inhibition, usual class: inhibitors; 330,000 tested, 2.3% active; AID 504467; also: % is scaled to controls: 0 for no effect and ±100 for the full control effect; nearly all actives have a fitted effect of over 55% in size
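Luminescence from the luciferase reporter, measured 30 min after ONE-Glo reagent at room temperature, was the read-out. Beforehand, 2,000 cells per well were exposed for 16 hr at 37 °C to 5-fluorouridine together with compound or vehicle.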
SW480 rerep – DNA re-replication induction in SW480 cells. SW480 DNA re-replication, Hoechst DNA content imaging, 48 h. Potency, µM (series often up to 46.1 µM), for inactives: at the highest dose re-replication activation, usual class: activators. 340,000 tested, 1.8% active. AID 624297; also: % of control where 0% means no effect; nearly all actives have a fitted effect of over 55% in size
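Image-based DNA-content assay: after two days of treatment, nuclei were labelled with the DNA dye Hoechst and imaged, and hits were compounds raising the count of nuclei showing high fluorescence intensity.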
Starred values were filed as active, the others as inactive; i = inactive; ? = inconclusive; . = no result shown; [ ] = another dose, or the depositor's remark. Calls follow the shape of the dose curve; as a rule, active = well fitted curve in the direction sought with a large enough effect; inconclusive = small, poorly fitted or top-dose-only effect, or another doubt; inactive = no such curve, though single readings can be large; an effect the other way counts as inactive or inconclusive. Potency is read from the fitted curve at half-maximal effect.

SMILES	MCF10A rereplic	KB-V1 MDR tox	KB-3-1 tox	ELG1 repair inh	SW480 rerep
COCC(C)NC(=O)c1cccc([N+](=O)[O-])c1 (stereo not drawn)	-8%	i	i	-11%	-16%
Cc1cc(NC(=O)CN2CCc3ccccc3C2)nc2c1c(=O)oc1ccccc12	?	i	i	-12%	-3%
CC1=Nc2ccccc2/C1=C/c1c(N)n2c(S(=O)(=O)C(C)C)nsc2nc1=O	3%	i	i	-6%	-9%
COc1cc(C2Nc3ccccc3C(=O)N2c2ccccc2)c(Br)cc1OCC(=O)O (stereo not drawn)	-6%	i	i	9%	23µM*
CC1Cc2nc(SCC(=O)Nc3nccs3)n(Cc3ccccc3)c(=O)c2S1 (stereo not drawn)	9%	i	i	?	-11%
c1ccc(-c2nc(NCCCN3CCOCC3)c3ccccc3n2)cc1	?	6.5µM*	i	?	7%
COc1ccc(CN(Cc2cc3cc4c(cc3[nH]c2=O)OCO4)C(=O)NC2CCCCC2)cc1	7%	i	?	16µM*	10%
CC(=O)NCCNC(=O)[C@H](Cc1ccccc1)NC(=O)c1cccs1	5%	i	i	-13%	-3%
CC(=O)Nc1nc(C)c(-c2csc(Nc3ccccn3)n2)s1	?	i	?	?	1%
COC(=O)c1c(NC(=O)C(C)C)sc2c1C(C(=O)OC)CC2 (stereo not drawn)	-3%	13µM*	?	-25%	-3%
COc1ccc2nc(N=Nc3ccc(N(C)C)cc3)sc2c1	-1%	?	13µM*	?	2%
CCn1nc(C)c(C(=O)Nc2cc(Oc3ccc(Cl)cc3)cc([N+](=O)[O-])c2)c1C	8.2µM*	?	i	?	?
COc1cccc(C(=O)Nc2cc(S(=O)(=O)N3CCOCC3)ccc2N2CCOCC2)c1	-3%	i	i	.	-19%
COc1ccccc1OCCNC(=O)c1ccccc1C	-1%	i	i	?	-4%
O=C(Nc1cccc(NC(=O)c2cccs2)c1)c1ccco1	10%	15µM*	i	-10%	-9%
O=c1c2sc3nc(N4CCOCC4)c4c(c3c2ncn1CCc1ccccc1)CCCC4	?	2.3µM*	i	-6%	-7%
Cc1ccc(NC(=S)NNC(=O)C2CC2c2ccc(C)cc2)cc1 (stereo not drawn)	8%	i	i	-3%	39%
COc1ccccc1Nc1nc(N)nc(CSC(=S)N2CCN(c3ccccc3)CC2)n1	-23%[9.22 µM]	?	i	?	-17%
CCOc1cc(CNC2CCCC2)ccc1OCc1ccccc1Cl	?	21µM*	?	0%	117%
COc1ccc(C)cc1NC(=O)CSc1nnc(COc2ccc(Cl)cc2)n1Cc1ccco1	?	?	i	-18%	0%
O=C(OCc1ccccc1)C1CCN(S(=O)(=O)c2cccs2)CC1	.	i	i	.	.
CCOC(=O)C1=C(C)NC(C)=C(C(=O)OC)C1c1cccc([N+](=O)[O-])c1 (stereo not drawn)	16%	i	i	-22%	11%
Cn1c(=O)c2c(ncn2CC(=O)Nc2ccccc2N2CCOCC2)n(C)c1=O	5%	i	i	-16%	0%
CCN1CCC(NCCc2ccc(F)cc2)CC1	18µM*	i	i	-4%	-3%
COc1cc(-c2onc3ccc(Br)cc23)cc(OC)c1OC	?	2.1µM*	5.2µM*	?	18µM*
SMILES	MCF10A rereplic	KB-V1 MDR tox	KB-3-1 tox	ELG1 repair inh	SW480 rerep
CN(C)CCC(=O)N1C/C(=C/c2ccccc2)C(=O)/C(=C\c2ccccc2)C1	31%	i	i	.	?
C=CCc1cccc(/C=N/NC(=O)C(C)Nc2cccc(C)c2)c1O (stereo not drawn)	7%	i	?	?	3.3µM*
Oc1ccc(Cl)cc1Nc1nc(NCC2CCCO2)c2ccccc2n1 (stereo not drawn)	23µM*	i	i	.	?
COc1ccc(CCNC(=O)C(=O)NCC2OCCN2S(=O)(=O)c2ccc(OC)cc2)cc1 (stereo not drawn)	0%	i	i	?	9%
O=C(NCc1ccccc1)C1(C(F)(F)F)CC(CCCO)CCCO1 (stereo not drawn)	5%	i	i	.	22%
Cc1cc2cc(CN(Cc3cccs3)C(c3nnnn3C(C)(C)C)C(C)C)c3nnnn3c2cc1C (stereo not drawn)	2%	1.8µM*	i	9%	-3%
CCN(CC(=O)Nc1c(F)cccc1F)C(=O)C1Cc2ccccc2CN1S(=O)(=O)CC (stereo not drawn)	-1%	i	i	28%	-2%
COc1ccc(-c2cn3cccnc3n2)cc1Br	2%	?	?	?	-10%
Cc1c(C)c2ccc(OCC(=O)NC(Cc3ccc(Cl)cc3)C(=O)O)cc2oc1=O (stereo not drawn)	32%	i	i	20%	3%
COc1c(Cl)cc(Cl)cc1C(=O)Nc1ccc(CN2CCOCC2)cc1	?	i	i	-19%	3%
O=C(CN1c2cccc3cccc(c23)S1(=O)=O)Nc1ccc(F)c(F)c1F	?	i	i	23µM*	11%
CC(=O)Nc1ccc(Nc2cc(C)nc3c(-c4ccccc4)cnn23)cc1	?	16µM*	?	?	10%
Cc1ccc2nc(SCC(=O)c3ccc4c(c3)OCO4)[nH]c2c1	-2%	i	i	-10%	-3%
CC(C)Cn1c(N)c(C(=O)NCC2CCCO2)c2nc3ccccc3nc21 (stereo not drawn)	2.1µM*	?	i	8.9µM*	?
Cc1nn(Cc2ccccc2)c(C)c1C(=O)NCCN1C(=O)S/C(=C\c2ccccc2)C1=O	26µM*	?	i	-10%	?
CCOc1ccc(N(CC(=O)NC(C)CC)S(C)(=O)=O)cc1 (stereo not drawn)	1%	?	i	1%	-4%
Cc1cc(C(=O)NNc2ccccc2F)no1	9.2µM*	i	i	6.5µM*	18%
CCC(C)Oc1ccc(/C=C/c2[nH]c(=O)[nH]c(=O)c2[N+](=O)[O-])cc1OC (stereo not drawn)	?	i	i	?	21µM*
COc1ccc(C(C)(C)C)cc1NC(=O)CCNC(=O)c1ccco1	12%	i	i	-3%	10%
O=C(O)CCN1C(=O)c2ccc(NC(=O)c3cccs3)cc2C1=O	21µM*	i	i	5%	11%
CC(C)c1ccc(-c2c(C#N)c(N)nc(SCC(=O)N3CCCCC3)c2C#N)cc1	7.3µM*	?	?	?	?
